According to PubChem BioAssay AID2113 (National Center for Advancing Translational Sciences (NCATS), 2009):
Records with an inconclusive call do not appear. Entries that show only a call come without a potency. Calls of active or inactive are those of the source. Calls follow the shape of the dose curve; as a rule, active = well fitted curve in either direction with a large enough effect; inconclusive = small, poorly fitted or top-dose-only effect; inactive = no such curve, though single readings can be large or run the other way.

Biological target: Lysosomal alpha-glucosidase (Homo sapiens) (UniProt P10253)
Assay: Confirmation of Inhibitors and Activators of Human alpha-Glucosidase From Spleen Homogenate;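 as to potency: fluorescence of 4-methylumbelliferone released from a fluorogenic glucopyranoside substrate at pH 5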
Settings: alpha-glucosidase enzyme activity; series mostly up to 60.5 µM
How it was run: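 Fluorogenic assay using human spleen homogenate (1 ug) as enzyme source with 1 mM 4-methylumbelliferyl-alpha-D-glucopyranoside, pH 5.0 citrate buffer, 40 min at 37 C. 4-MU read (Ex 365/Em 440) after NaOH/glycine stop; AC50 from Hill fits.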
Potency is read from the fitted curve at half-maximal effect.

Row | SMILES | Potency
1 | O=C(c1cc2c(ccc3ccccc32)oc1=O)N1CCN(CCO)CC1 | inactive
2 | COc1ccc(CCN2CNc3c(c(=O)n(C)c(=O)n3C)C2)cc1OC | inactive
3 | COc1cc(-c2cc(N3C(=O)Nc4ccccc4N3O)n[nH]2)cc(OC)c1OC | inactive
4 | O=C1Cc2cc(S(=O)(=O)N3CCN(c4ccc([N+](=O)[O-])cc4)CC3)ccc2N1 | 3.66 µM [inhibitor] (active)
5 | COc1ccc(S(=O)(=O)N2CCOCC2)cc1 | inactive
6 | O=C(Nc1ccc(OCC(=O)N2CCN(S(=O)(=O)c3ccccc3)CC2)cc1)c1ccco1 | inactive
7 | O=C1CC(c2ccccc2)Cc2nc(NCc3ccco3)ncc21 (configuration not stated) | inactive
8 | CC(=O)c1ccc(N2CCN(C(=O)c3ccc4c(c3)CC(=O)N4)CC2)cc1 | inactive
9 | O=C(COc1ccc2ccccc2c1)N1CCN(C(=O)c2ccco2)CC1 | inactive
10 | CC1CCc2c(nc3ncnn3c2N2CCN(c3ccccc3F)CC2)C1 (configuration not stated) | inactive
11 | CCCN1CNc2c(c(=O)[nH]c(=S)n2CCc2cccc(Cl)c2Cl)C1 | 25.1 µM (active)
12 | O=C(O)Cn1nnnc1SCC(=O)Nc1ccc(OC(F)(F)F)cc1 | inactive
13 | O=c1oc2ccc3ccccc3c2cc1-c1nc2c(s1)CCc1ccccc1-2 | inactive
14 | CC1(CCc2ccc3c(c2)OCO3)NC(=O)c2ccccc2N1 (configuration not stated) | inactive
15 | CCCN1CNc2c(c(=O)[nH]c(=S)n2CCC(C)C)C1 | inactive
16 | Cc1ccc2c(=O)c3ccccc3n(CCCN)c2c1C | inactive
17 | CCC(=O)N1CCN(c2ccc(Cl)cc2NC(=O)c2ccc(N3CCCC3)c([N+](=O)[O-])c2)CC1 | inactive
